Assay outcomes as filed in PubChem.
Many of the other results were omitted from the sample, so hits are more common in it than they were.
TTR transcr act – increases transthyretin transcription. activation, % at 16.7 µM. SH-SY5Y TTR promoter Gaussia luciferase, luminescence; 100% = recombinant luciferase protein wells. 1.3% of 92,000 active;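 active = activation above the mean of all tested compounds plus 3 SD, cut at about 9.5% in these data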;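 note: cells exposed to compounds for one day before reading; 0% = median of all test compound wells on the plate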
TTR inh HuH7 – decreases TTR transcription in HuH7 cells in activator counter-screen. shares compounds with TTR transcr act. HuH7 TTR promoter-Gaussia luciferase reporter, luminescence. inhibition, % at 16.7 µM. 4% of 1,100 active;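 active = average inhibition above the solvent-only control wells' mean plus 3 SD, cut at about 15% in these data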;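 note: 0% = cells with DMSO only and 100% = cells with inhibitor control FD; inhibitors lower well luminescence so higher value means more inhibition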
TTR up confirm – confirmation of human transthyretin transcription activators. SHSY5Y TTR promoter Gaussia luciferase, luminescence; 100% = purified Lucia enzyme wells, no cells. shares compounds with TTR transcr act. 1,100 tested, under 10 active. activation, % at 16.7 µM. AID 1117280;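 active = mean activation above a set limit taken from the earlier primary screen, cut at about 11% in these data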;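 note: 0% = DMSO-treated cells and 100% = recombinant Lucia luciferase without cells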
* hit, by the source's call.

SMILES	TTR transcr act	others
O=C1[C@@H]2CSCCS(=O)(=O)N2C(=O)N1C1CCCCC1	3
CCOc1cc(CNCCCN2CCOCC2)ccc1OCC(=O)NC(C)(C)C	1
C=CCN1CC(COCCCC)Oc2ccc(Cl)cc2S1(=O)=O (stereo not given)	5
C[C@H]1C2CC(OC(=O)Nc3cccc(F)c3)C(C2)[C@H]2CCCCN21 (stereo not given in full)	1
CC(=O)c1cccc(NC(=O)c2cnn3c(C)cc(C)nc23)c1	0
c1ccc2oc(-c3ccc(Nc4nc(N5CCOCC5)nc(N5CCOCC5)n4)cc3)nc2c1	10*	TTR inh HuH7=-7;TTR up confirm=0
COc1cc(-c2cc(C(=O)O)c3cc4c(cc3n2)OCCO4)cc(OC)c1OC	2
COC[C@H]1CCCN1c1ccc2c(c1)O[C@H](C)CCN(C1CC1)S2(=O)=O	0
C[C@@H]1CCCCO[C@H](CN(C)S(=O)(=O)c2cccs2)[C@H](C)CN([C@@H](C)CO)C(=O)c2cc(NC(=O)NC3CCCCC3)ccc2O1	0
COc1ccc(NC(=O)c2sccc2C)c([N+](=O)[O-])c1	4
Cc1cc(SCC(=O)N/N=C/c2ccc(O)c(O)c2)c(C)cc1Br	4
CO[C@H]([C@H](C)/C=C/N(C)C=O)[C@@H](C)C(=O)CC[C@H](C)[C@H](O)[C@H](C)[C@H]1OC(=O)/C=C/C(C)=C/C[C@H](O)C[C@@H]2C=CC[C@@H](C[C@H](OC)[C@@H](C)[C@@H](OC)C[C@@H](OC)[C@@H]1C)O2	3
CCC[C@H]1[C@@H](NC(=O)C#Cc2ccccc2)CC[C@@]23CCCN2C(=O)CCC[C@@H]13	-1
COc1ccc(C(=O)C(C)C(C)=O)c(OCc2ccccc2)c1OC (stereo not given)	14*	TTR inh HuH7=-20;TTR up confirm=-1
Cn1c(=O)c2c(nc(CN3CCN(C(=O)c4ccco4)CC3)n2CCCO)n(C)c1=O	2
COC(=O)C[C@@H]1CC[C@@H]2[C@@H](COc3ccc(NC(=O)Nc4ccc(F)cc4)cc3C(=O)N2C)O1	-2
Cc1c(-c2ccc(Cl)cc2)[n+](=O)c2c(n1[O-])CCCC2	0
NC(=O)C1CCN(c2nnnn2-c2ccccc2)CC1	10*	TTR inh HuH7=-13;TTR up confirm=-1
Cc1cccc(CSc2nc3c(cc2C#N)CCC3)c1	-2
Brc1ccc(-c2csc(N3CCC(c4nn[nH]n4)CC3)n2)cc1	2
COc1ccc(NC(=O)c2ccccc2SC)cc1OC	12*	TTR inh HuH7=-7;TTR up confirm=0
Cc1ccc(NC(=O)C(=O)NNC(=O)c2ccccc2C)cc1Cl	11*
Cn1cccc1C(=O)NC(=O)COC(=O)C12CC3CC(CC(O)(C3)C1)C2	11*	TTR inh HuH7=-6;TTR up confirm=-1
CCCC[C@H]1C2CC(OC(=O)Nc3ccccc3C(F)(F)F)C(C2)[C@H]2CCCCN21 (stereo not given in full)	-1
O=C(OCc1cn(Cc2ccc(F)cc2)nn1)N1CCOCC1	0
SMILES	TTR transcr act	others
COc1ccc2[nH]c3c(c2c1)CCN[C@]31C(=O)N(C)c2ccccc21	0
Cc1cc(C)c(C(N)=O)c(Nc2ccc3c(c2)OCCO3)n1	10*	TTR inh HuH7=-11;TTR up confirm=0
Fc1ccc(F)c(Cn2ccc3ccc(-c4ccc5ccn(Cc6cc(F)ccc6F)c5c4)cc32)c1	0
O=C(OCC#CCSc1nnc(-c2cccc3ncccc23)o1)c1ccc(F)cc1	-2
COc1cccc(NC(=O)CN(C)C(=O)c2cc(S(=O)(=O)NCc3ccccc3)ccc2C)c1	32*	TTR inh HuH7=-20;TTR up confirm=1
O=Nc1ccc(Cl)cn1	0
O=Cc1cc(CCC(=O)O)ccc1O	11*	TTR inh HuH7=-2;TTR up confirm=0
Cc1cc(Nc2ccc3c(c2)OCCO3)c2cccc(C)c2n1	0
Cc1cc(C(=O)NCCCn2ccnc2)cs1	0
COc1ccc(C(C)NC(=O)CCc2ccccc2)cc1 (stereo not given)	0
CC1(c2nnnn2Cc2ccccc2)CCC(=O)N1CCc1ccccc1F (stereo not given)	11*	TTR inh HuH7=-11;TTR up confirm=0
COc1ccccc1CN[C@@H]1CC[C@@]23CCCN2C(=O)CCC[C@H]3C1	2
Cc1cccc(NC(=O)C2CCN(S(=O)(=O)c3ccc4c(c3)C(C)(C)C(=O)N4C)CC2)c1C	4
COc1ccc(Cn2cc(COC(=O)N3CCOCC3)nn2)cc1	5
O=S1(=O)CC(N2CCC(Cc3ccccc3)CC2)CN1Cc1ccc(F)cc1 (stereo not given)	-2
COc1ccc2[nH]c3c(c2c1)CCN[C@]31C(=O)N(Cc2cn(Cc3ccccc3)nn2)c2ccc(F)cc21	-1
Cc1ccc(CNC(=O)O[C@H]2CC[C@@]34CCCN3C(=O)CCC[C@H]4[C@H]2C)o1	0
CCOC(=O)[C@@H]1[C@H]2COc3ccc(Br)cc3[C@@H]2N2C(=O)N(c3ccc(Cl)cc3)C(=O)[C@@]12C	0
CCCCNC(=O)O[C@H]1CC[C@@]23CCCN2C(=O)CCC[C@H]3[C@H]1CCC	3
COc1ccc(CNC(=O)O[C@H]2CC[C@@]34CCCN3C(=O)CCC[C@H]4C2)cc1	2
COc1ccccc1NC(=O)OCCN1CCCC12CCC(c1ccccc1)CC2 (stereo not given)	-2
Cc1ccc(NC(=O)C(=O)N2CCCC2)cc1Cl	1
O=C(CC1C(=O)NCCN1Cc1ccccc1C(F)(F)F)NC1CCCCCC1 (stereo not given)	10*	TTR inh HuH7=-7;TTR up confirm=2
CC1(C(=O)NCc2ccccc2)CCC(=O)N1CC(F)(F)F (stereo not given)	2
O=C(NCCCc1ccccc1)[C@H](Cc1ccccc1)NC1(C(=O)NCCc2c[nH]c3ccccc23)CCOCC1	1
SMILES	TTR transcr act	others
Nc1nc2ncccc2cc1C(=O)c1c[nH]c2ccccc12	-1
COP(=O)(O)C[C@@H]1CCc2cc(C)cc([C@H](CC(C)C)NC(=O)OCc3ccccc3)c2O1	1
COc1ccccc1-c1ccc([C@@H]2C[C@H]3[C@H](CON3C)CN2CC2CCCCC2)cc1	1
CC(C)(C)OC(=O)NC(Cc1ccccc1)C1CC(C#N)C(=O)O1 (stereo not given)	1
Cc1ccc(CN2CCCCC(NC(=O)Nc3cccc(F)c3)C2=O)cc1 (stereo not given)	7
N/C(=N\OC(=O)c1ccc(OCC(F)(F)F)nc1)c1ccc(Cl)cc1	1
CC(C)C(=O)Nc1cccc(-c2nc3ncccc3o2)c1	15*	TTR inh HuH7=9;TTR up confirm=-1
C[C@H]1[C@@H](NC(=O)C2CCC2)CC[C@@]23CCCN2C(=O)CCC[C@@H]13	2
O=S(=O)(NCCc1csc(-c2cccnc2)n1)c1cccc(F)c1	2
